# In PubChem BioAssay AID547 (Emory University Molecular Libraries Screening Center, 2006):
# Where “and” joins values, the source holds several entries; their conditions need not be identical. Identical values can stand only once. Out of some 1,300 compounds screened, about 10 (0.8%) were called active. The full list was thinned out, with actives kept by preference. Values without a mark were called inactive. The rule behind the calls is not given here.
# Target: Chaperone protein DnaK (Escherichia coli (strain K12)) (UniProt P0A6Y8)
# Test: blockers of bacterial DnaK function – luminescence, E. coli K12, primary screen (AID 547);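 note: tested at 10 µM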
# Conditions: DnaK chaperone assay, luminescence read-out; hits give low values
row,Structure (SMILES),luminescence
1,[N-]=[N+]=Nc1ccc(C(=O)CSC[C@H](NC(=O)CC[C@H](N)C(=O)O)C(=O)NCC(=O)O)cc1,1.6e+06 cps (active)
2,CN(C)c1cc2c(Nc3ccc4c(cnn4Cc4ccccc4)c3)ncnc2cn1,3e+06 cps
3,CC1C(=O)N(C)C(=O)c2nc[nH]c21 (stereo unspecified),2.4e+06 cps
4,CCCCCCCCCCC/C=C\C(C)(C)/C=C\CCCC(=O)O,2.3e+06 cps
5,COc1cc2c(cc1OC)-c1cc(=Nc3c(C)cc(C)cc3C)n(C)c(=O)n1CC2,2.5e+06 cps
6,NC[C@@H]1O[C@H](C23CC4CC(CC(C4)C2)C3)Cc2c1ccc(O)c2O,3e+06 cps
7,CC(C)Cn1c(=O)n(C)c(=O)c2[nH]cnc21,2.1e+06 cps
8,O=C(O)C1CN(CCCP(=O)(O)O)CCN1 (stereo unspecified),2.6e+06 cps
9,O=c1n(CCCN2CCN(c3cccc(Cl)c3)CC2)nc2ccccn12,2.5e+06 cps
10,NC12CC3CC(CC(C3)C1)C2,2.3e+06 cps
11,COc1ccc(CCN(C)CCCC(C#N)(c2cc(OC)c(OC)c(OC)c2)C(C)C)cc1OC (stereo unspecified),2.5e+06 cps
12,CN=c1nc(-c2ccccc2)n(-c2ccccc2)s1,2.4e+06 cps
13,CN/C(=C\[N+](=O)[O-])NCCSCc1ccc(CN(C)C)o1,2.6e+06 cps
14,COc1ccccc1N1CCN(CCN2C(=O)CC3(CCCC3)CC2=O)CC1,3.1e+06 cps
15,CCn1c(=O)c2[nH]c(-c3ccccc3)nc2n(CC)c1=O,2.8e+06 cps
16,Nc1ccc(N2C(=O)c3ccccc3C2=O)c(Cl)c1,2.7e+06 cps
17,CCC(NC(C)C)C(O)c1ccc(O)c(O)c1 (stereo unspecified),2.2e+06 cps
18,O=C(O)c1cc2cc(F)ccc2[nH]1,2.1e+06 cps
19,O=Nc1c(-c2c(O)[nH]c3ccccc23)[nH]c2ccccc12,2.9e+06 cps
20,CCOC(=O)Nc1ccc(NCc2ccc(F)cc2)nc1N,2.9e+06 cps
21,N.N.N.N.N.N.N.N.N.N.N.N.N.N.O.O.[Cl-].[Cl-].[Cl-].[Cl-].[Cl-].[Cl-].[Ru+4].[Ru+5].[Ru+5],2.1e+06 cps

row,Structure (SMILES),luminescence
1,Fc1ccc(C(OCCCc2cnc[nH]2)c2ccc(F)cc2)cc1,2.6e+06 cps
2,CC(N)=NCCC[C@H](N)C(=O)O,2.6e+06 cps
3,CCCn1c(=O)c2[nH]c(-c3ccc(OCC(=O)Nc4ccc(C#N)cc4)cc3)nc2n(CCC)c1=O,2.3e+06 cps
4,NC[C@H](O)c1ccc(O)c(O)c1,2.6e+06 cps
5,N#C/C(=C\c1c[nH]c2ccccc12)C(=O)c1ccc(O)c(O)c1,2.2e+06 cps
6,CCCCCCCC/C=C\CCCCCCCC(=O)NCCO,2.9e+06 cps
7,CNC(=O)[C@H]1O[C@@H](n2cnc3c(N)ncnc32)C(O)[C@H]1O (stereo partly specified),2.5e+06 cps
8,Clc1ccc2c(c1)C(N1CCNCC1)=Nc1ccccc1O2,3.1e+06 cps
9,Cc1cn([C@H]2C=C[C@@H](CO)O2)c(=O)[nH]c1=O,2.9e+06 cps
10,Nc1nc(Cl)nc2c1ncn2[C@@H]1O[C@H](CO)[C@H](O)C1O (stereo partly specified),2.7e+06 cps
11,CC1CNCCN1S(=O)(=O)c1cccc2cnccc12 (stereo unspecified),3.1e+06 cps and 2.6e+06 cps
12,Cc1ccc(N(CC2=NCCN2)c2cccc(O)c2)cc1,2.5e+06 cps
13,O=C(O)c1cc([N+](=O)[O-])ccc1NCCCc1ccccc1,2.6e+06 cps
14,O=C1NC(O)=NC1(c1ccccc1)c1ccccc1,2.6e+06 cps
15,CN(C)C/C=C(/c1ccc(Br)cc1)c1cccnc1,1.8e+06 cps
16,CCN(CC)CCCC(C)Nc1c2ccc(Cl)cc2nc2ccc(OC)cc12 (stereo unspecified),2.3e+06 cps
17,CCCCCCCCCCCCCCCC(=O)NCCO,2.9e+06 cps
18,CC(C)NCC(O)c1ccc(NS(C)(=O)=O)cc1 (stereo unspecified),2.3e+06 cps
19,C=Cc1c(C)c2cc3[nH]c(cc4nc(cc5nc(cc1[nH]2)C(C)=C5CCC(=O)O)C(CCC(=O)O)=C4C)c(C)c3C=C,2e+06 cps
20,COc1cccc(-c2cc(=O)c3ccccc3o2)c1N,2.2e+06 cps
21,CC(N)(Cc1ccc(O)c(O)c1)C(=O)O (stereo unspecified),2.3e+06 cps

row,Structure (SMILES),luminescence
1,O=S(=O)(NCCNC/C=C/c1ccc(Br)cc1)c1cccc2cnccc12,2.4e+06 cps
2,CC(=O)NCCc1ccc(O)c(O)c1,2.8e+06 cps
3,CCc1cccc(N(C)C(N)=Nc2cccc3ccccc23)c1,2.4e+06 cps
4,O=c1cc(O)cc(/C=C/c2ccc(O)c(O)c2)o1,2.5e+06 cps
5,O=C1C2C=CC=CC2=NC(=S)N1CCN1CCC(=C(c2ccc(F)cc2)c2ccc(F)cc2)CC1 (stereo unspecified),2.9e+06 cps
6,CN1[C@@H](CC(=O)c2ccccc2)CCC[C@H]1C[C@H](O)c1ccccc1,2.6e+06 cps
7,CCOC(=O)C1=C[C@]2(CC)CCCN3CCc4c(n1c1ccccc41)[C@@H]32,2.3e+06 cps
8,CCN(CC)C(C)C(=O)N1c2ccccc2Sc2ccccc21 (stereo unspecified),2.4e+06 cps
9,Nc1nc(SCc2ccc([N+](=O)[O-])cc2)c2ncn([C@@H]3O[C@H](CO)[C@H](O)C3O)c2n1 (stereo partly specified),2.7e+06 cps
10,CCCCCCCCCCCCCCCCCC(=O)OC(CC(=O)O)C[N+](C)(C)C (stereo unspecified),2.5e+06 cps
11,CCCC(=O)NCCc1c2n(c3ccc(OC)cc13)CCCc1ccccc1-2,2.6e+06 cps
12,CCCCS(=N)(=O)CCC(N)C(=O)O (stereo unspecified),1.9e+06 cps
13,OCCN1CCN(CCCN2c3ccccc3Sc3ccc(C(F)(F)F)cc32)CC1,2.6e+06 cps
14,CN1Cc2c(N)cccc2C(c2ccccc2)C1 (stereo unspecified),2.2e+06 cps
15,CCSC(=N)N,2.4e+06 cps
16,NCC(O)C1CCCCCCC1 (stereo unspecified),2.9e+06 cps
17,C[C@]12C=CC(=O)C=C1CC[C@@H]1C2=CC[C@]2(C)[C@@H](C(=O)CN3CCN(c4cc(N5CCCC5)nc(N5CCCC5)n4)CC3)CC[C@@H]12,2.4e+06 cps
18,CCCCCCCC/C=C\CCCCCCCC(=O)NCCc1ccc(O)c(O)c1,1.5e+06 cps (active)
19,CN1CCc2cc(NC(=O)Nc3cccnc3)ccc21,2.6e+06 cps
